Results filed as inconclusive are left out. A call without a number means that no potency is given here. Calls of active or inactive are those of the source. The call rests on the fitted dose curve; in most records, active means well fitted inhibition curve with a large enough effect; inconclusive means small, poorly fitted or top-dose-only effect; inactive means no such curve, though single readings can be large or run the other way.

Here are results for twelve compounds from PubChem BioAssay (NCATS).

In experiment [1] the test system is Zika virus NS2B-NS3 protease (unlinked complex). In words: Primary screen GU Rhodamine qHTS for Zika virus inhibitors: Unlinked NS2B-NS3 protease assay (AID 1347159). Further: nearly all actives have a fitted effect of over 60% in size. Further: potency means the concentration at half of the fitted maximal effect. A digest of the protocol:
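Noncovalent NS2B hydrophilic domain/NS3 protease complex (25 nM final) in 10 mM Tris-HCl pH 8.0, 0.01% Tween 20, preincubated 15 min with compounds (up to 114 microM), then 1.5 microM Rhodamine110 substrate. Fluorescence change over 15 min fitted to 4-parameter Hill.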

Experiment [2] concerns Zika virus NS2B-NS3 protease (linked construct). In words: Primary screen NINDS Rhodamine qHTS for Zika virus inhibitors (AID 1347160). Further: nearly all actives have a fitted effect of over 55% in size. In a few lines: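 Purified NS2B-NS3 protease with the NS2B hydrophilic domain joined by a flexible linker (25 nM) in 10 mM Tris-HCl pH 8.0, 0.01% Tween 20, preincubated 15 min at RT with compound; Rhodamine110 peptide substrate 1.5 µM; fluorescence change over 15 min; 4-parameter Hill fit.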

For `CCN1CCN(Cc2ccc(C(=O)Nc3ccc(C)c(Oc4ccc5c(c4)CC(=O)N5)c3)cc2C(F)(F)F)CC1`, the Potency result in experiment [1] and in experiment [2] was “inactive” throughout.
For the compound `COc1ccc(-c2cnc3c(-c4cccc5ncccc45)cnn3c2)cc1`, the Potency entry in experiment [1] and in experiment [2] was “inactive” throughout.
As to `CCCC(Nc1nc(-c2ccc(NC(=O)NCC)c(OC)c2)ncc1C)c1cccnc1` (centres undefined), the Potency result in experiment [1] and in experiment [2] was “inactive” throughout.
For `CNCCN1CCC(c2cc(CN(C)C(=O)c3cccc(Oc4ccccc4)c3)ccn2)CC1`, the Potency entry in experiment [1] and in experiment [2] was “inactive” each time.
As for `C=C1C(=O)OC2C=C(C)CC/C=C(\CO)CC(O)C12` (centres undefined), the Potency result in experiment [1] and in experiment [2] was “inactive” each time.
Turning to `C=C1C(=O)O[C@@H]2/C=C(\CO)CC/C=C(/C=O)C[C@@H](O)[C@@H]12`, the Potency entry in experiment [1] and in experiment [2] was “inactive” in each case.
For `CN(C)CCOc1cc(NS(=O)(=O)c2c(Cl)cc(C(F)(F)F)cc2Cl)ccc1Cl`, in experiment [1], the Potency was 5.62 µM (active). Moreover, the Potency result in experiment [2] is “inactive”.
As to `O=C(Nc1cccc([N+](=O)[O-])c1)c1cccc(S(=O)(=O)N2CCCCCC2)c1`, the Potency entry in experiment [1] and in experiment [2] was “inactive” each time.
With `CNc1cccc(CCOc2ccc3c(c2)CN(CC(F)(F)F)C(=O)[C@H](CC(=O)O)C3)n1`, the Potency entry in experiment [1] and in experiment [2] was “inactive” in each case.
Take `COC(=O)C(Cc1ccc(OCCn2c(=O)sc3cc(C(=O)c4ccccc4)ccc32)cc1)C(=O)OC`: the Potency entry in experiment [1] and in experiment [2] was “inactive” in each case.
Regarding `COC1CC(O[C@H]2CC[C@]3(C)C4CC[C@]5(C)C(C6=CC(=O)OC6)=CCC56OC46CC[C@@H]3C2)OC(C)C1O[C@@H]1O[C@H](CO[C@@H]2O[C@H](CO)[C@@H](O)[C@H](O)[C@H]2O)[C@@H](O)[C@H](O)[C@H]1O` (some centres undefined), the Potency result in experiment [1] and in experiment [2] was “inactive” in each case.
For `CCC(CC)C(=O)OC12C(OC(=O)C(C)C)C(C)C3(O)C(C=C(CO)CC4(O)C(=O)C(C)=CC43)C1C2(C)C` (centres undefined), the Potency entry in experiment [1] and in experiment [2] was “inactive” each time.
